These molecules were tested against AMP-activated protein kinase, AMPK (Homo sapiens) (UniProt P54646+O43741+P54619+Q9UGJ0+Q9Y478+Q13131+Q9UGI9) (assay: AMP-dependent Kinase enzyme assay. An in vitro enzyme assay that detects ADP turnover that is directly proportional to AMPK activity. This uses naive AMPK that is activated during the assay with MK-8722). Conditions: 30 µM.
Assay type: functional
Parameters: scale not given: direction of the effect not stated beside the values
With `CCCc1nnc(N2CCC(N3CCCCCC3)CC2)o1` the Percent Effect was -2.81%.
`CCN1CCN(C(=O)C2CCOC2)c2ccccc21` (stereo not given) gave a Percent Effect of -4.37%.
`O=C(CCC1CCCC1)N1C[C@H]2CC[C@@H]1CN(Cc1ccncc1)C2` gave a Percent Effect of 6.08%.
For `CN(C)c1nccnc1C1CCN(C(=O)C2(C)CCCCN2C)CC1` (stereo not given), the Percent Effect was 9.26%.
With `Cc1ccc(CN(C(=O)NCC2CCCO2)C2CC2)o1` (stereo not given) the Percent Effect was -2.62%.
For `Cc1c(NC(=O)c2ncn[nH]2)cccc1C(=O)NC(C)(C)C`, the Percent Effect was 5.84%.
`Cc1cc(C)n(C2CN(CCC(N)=O)C2)n1` showed a Percent Effect of -0.505%.
With `Cn1cc(Cl)c(CN(Cc2ccsc2)CC2CCCO2)n1` (stereo not given) the Percent Effect was 2.65%.
Molecule `O=C(NCc1nnc2n1CCC2)c1cn(-c2ccccc2Br)nn1` has a Percent Effect of 12%.
`OC1CCN(C2CCN(c3ccc(Cn4ccnc4)cn3)CC2)CC1` was tested, and the Percent Effect was -3.24%.
In the case of `Nc1nc(CCCNC(=O)c2ccccc2C2CCNC2)cs1` (stereo not given), the Percent Effect is reported as -5.1%.
`CCc1oc(C(=O)N[C@@H]2c3ccccc3C[C@@H]2O)cc1C` was tested, and the Percent Effect was -3%.
In the case of `CCC1COCCN1C(=O)NCc1nccn1CC(C)C` (stereo not given), the Percent Effect is reported as -3.83%.
`COCc1nn(Cc2ccc(Br)s2)c(=O)o1` gave a Percent Effect of 13.5%.
`CC(=O)N1CCC1c1nc(-c2ccc(C)s2)no1` (stereo not given) showed a Percent Effect of 7.59%.
`COc1ccccc1NC(=O)c1cnc(C2CCN(C(C)=O)C2)nc1C` (stereo not given) gave a Percent Effect of 5.26%.
In the case of `Cn1c(CO)nnc1SCc1c(F)cccc1Br`, the Percent Effect is reported as 2.62%.
With `CC(C)c1nnc2n1CCN(Cc1ccc3c(c1)OCO3)CC2` the Percent Effect was 9.68%.
Molecule `CS(=O)(=O)NC1CCN(Cc2coc(-c3ccccc3)n2)CC1` has a Percent Effect of 0.161%.
`Cc1cc(C)c2c(NC(C)c3nncn3C3CCCC3)ncnc2n1` (stereo not given) showed a Percent Effect of 4.35%.
`CCC(C)Oc1ccc(CNCCNC(C)=O)cc1OC` (stereo not given) was tested, and the Percent Effect was 2.89%.
`CN(C)CCN(Cc1ccc(Cl)cc1)C(=O)c1ccn(C)c(=O)c1` showed a Percent Effect of 6.12%.
`Cc1cc(F)ccc1N1CCCC(NC(=O)CCCn2ccnc2)C1` (stereo not given) gave a Percent Effect of 8.09%.
In the case of `CCN(CC)S(=O)(=O)NCC1Cc2ccccc2O1` (stereo not given), the Percent Effect is reported as -0.544%.
Work on `CC(c1ccon1)N(C)S(=O)(=O)NCc1ccccc1` (stereo not given) yielded a Percent Effect of 2.51%.
Work on `CCc1nc(C)c(CC(=O)N2CCC3(CC2)OCCCC3O)c(=O)[nH]1` (stereo not given) yielded a Percent Effect of 2.99%.
`Cc1cccc(C(=O)N2CC(=O)N(c3ccccc3Cl)CC2C)n1` (stereo not given) showed a Percent Effect of 20.1%.
Work on `Cc1cccc(C(C(=O)NC(C)(C)CN2CCCC2)N(C)C)c1` (stereo not given) yielded a Percent Effect of -15.9%.
`CCCOc1ccc(Cl)cc1CNc1ncnc2oc(C)nc12` showed a Percent Effect of 0.0102%.
With `CNC(=O)C(c1cccc(Cl)c1)C(C)C` (stereo not given) the Percent Effect was -6.65%.
Work on `COc1ccccc1OCCc1nnc(NC(=O)C2CC23CCC3)s1` (stereo not given) yielded a Percent Effect of 8.73%.
For `Cc1ccc(C(=O)NCCC2CN(C3CCCC3)CCO2)c(C)c1` (stereo not given), the Percent Effect was 4.11%.
`CNC(=O)C(C)NC(=O)c1cc(COc2ccc(OC)cc2Cl)[nH]n1` (stereo not given) gave a Percent Effect of -1.41%.
In the case of `COC(=O)c1ccc(N(C(=O)c2cc(Cl)ccn2)C(C)C)c(C)c1`, the Percent Effect is reported as -4.91%.
With `COc1cc2c(cc1CNCc1ccnc(-n3cccn3)c1)OC(C)C2` (stereo not given) the Percent Effect was -1.78%.
`CN(C)c1nc2sc(C(=O)N3CCNC(=O)CC3)cc2s1` showed a Percent Effect of 0.0719%.
With `O=C(CCn1cccn1)NCCOc1cccc(Cl)c1` the Percent Effect was -3.1%.
Molecule `O=C1CCC2(CCNCC2)CN1Cc1nncn1CCc1ccccc1` has a Percent Effect of 14.9%.
`CSc1nccc(N2CCC3(CCCN(CCc4ccccc4)C3)C2)n1` (stereo not given) gave a Percent Effect of 5.34%.
With `CC1CCCN(c2ncc(-c3ccccc3F)c(-c3nccn3C)n2)C1` (stereo not given) the Percent Effect was 9.01%.
